# Assay results: PubChem BioAssay (NCI)
# About 79,000 compounds went through this panel and 15% of them were active in at least one assay; those are over-represented in the sample as a whole. A number with no mark means an inactive call. Active and inactive are the calls of the source. No stated cut-off is given here; in the data, active means growth inhibition above about 70%; inactive means the rest.
# Assays:
# [1] = NCI Yeast Anticancer Drug Screen. Data for the rad52 strain (AID 147);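 further: 0% = growth of vehicle-treated control cultures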; conditions: S. cerevisiae rad52 mutant growth inhibition, active compounds read high
# Outline: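 Vehicle-treated cultures served as the reference for growth inhibition of compound-exposed yeast bearing a DNA repair mutation.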
# [2] = NCI Yeast Anticancer Drug Screen. Data for the wt1 strain (AID 149);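 further: 0% = growth of vehicle-treated wt1 cultures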; conditions: S. cerevisiae wt1 strain (SPY 50644) growth inhibition, active compounds read high
# Outline: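 Each compound is tested on wt1 yeast and the loss of growth versus vehicle gives the inhibition value.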
# [3] = NCI Yeast Anticancer Drug Screen. Data for the rad50EPP+ strain (AID 151);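 further: 0% = growth of vehicle-treated control cultures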; conditions: S. cerevisiae rad50 mutant strain, active compounds read high
# Outline: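 In this screen, rad50EPP+ yeast were exposed to compounds. Growth inhibition was scored against vehicle-treated controls.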
# [4] = NCI Yeast Anticancer Drug Screen. Data for the mgt1 strain (AID 153); conditions: S. cerevisiae mgt1 mutant growth inhibition, active compounds read high
# Outline: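 mgt1 strain exposed; growth vs vehicle control recorded as inhibition.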
# [5] = NCI Yeast Anticancer Drug Screen. Data for the rad50 strain (AID 155);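 further: 0% = growth of vehicle-only cultures of the same strain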; conditions: S. cerevisiae rad50 strain growth inhibition, active compounds read high
# Outline: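 Vehicle-treated cultures provide the reference for the growth inhibition reported for compound-exposed, repair-deficient yeast.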
# [6] = NCI Yeast Anticancer Drug Screen. Data for the mec2-1 strain (AID 157); conditions: S. cerevisiae mec2-1 strain, active compounds read high
# Outline: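 Vehicle-treated cultures served as reference for growth inhibition of compound-exposed mec2-1 yeast.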
# [7] = NCI Yeast Anticancer Drug Screen. Data for the rad14 strain (AID 159);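 further: 0% = growth of vehicle-treated control cultures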; conditions: S. cerevisiae rad14 strain growth inhibition, active compounds read high
# Outline: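 Inhibition of growth is reported for a repair-deficient yeast mutant following compound treatment, calculated relative to cultures that received vehicle.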
# [8] = NCI Yeast Anticancer Drug Screen. Data for the sgs1 mgt1 strain (AID 161);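 further: 0% = growth of cultures given vehicle only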; conditions: S. cerevisiae sgs1 mgt1 strain, active compounds read high
# Outline: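 Genetically altered yeast, compound exposure, growth inhibition relative to vehicle.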
# [9] = NCI Yeast Anticancer Drug Screen. Data for the CLN2oe strain (AID 163);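 further: 0% = growth of vehicle-only control cultures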; conditions: S. cerevisiae CLN2oe strain, active compounds read high
# Outline: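 Inhibition relative to vehicle-treated yeast is reported. Cells: strain with genetic alteration in cell-cycle control, grown with compound.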
# [10] = NCI Yeast Anticancer Drug Screen. Data for the cln2 rad14 strain (AID 165);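 further: 0% = growth equal to vehicle treated cultures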; conditions: S. cerevisiae cln2 rad14 strain, active compounds read high
# Outline: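 Each compound was tested on cln2 rad14 yeast. Inhibition of growth was calculated against vehicle-exposed controls.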
# [11] = NCI Yeast Anticancer Drug Screen. Data for the bub3 strain (AID 167); conditions: S. cerevisiae bub3 mutant strain, active compounds read high
# Outline: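 Mutant yeast screening strain plus compound; vehicle-treated cultures serve as the 0% inhibition reference.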
# [12] = NCI Yeast Anticancer Drug Screen. Data for the wt2 strain (AID 169); conditions: S. cerevisiae wt2 strain growth inhibition, active compounds read high
# Outline: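 Inhibition of yeast growth was determined after compound treatment, normalised to controls receiving only vehicle.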
# [13] = NCI Yeast Anticancer Drug Screen. Data for the mlh1 strain (AID 171);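 further: 0% = growth of vehicle-treated control cultures of the same strain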; conditions: S. cerevisiae mlh1 strain growth inhibition, active compounds read high
# Outline: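 Vehicle-normalised growth inhibition of a repair- or checkpoint-altered yeast strain following compound treatment.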
# [14] = NCI Yeast Anticancer Drug Screen. Data for the sgs1 strain (AID 173);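 further: 0% = growth of vehicle-only control cultures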; conditions: S. cerevisiae sgs1 mutant, active compounds read high
# Outline: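 Screen format: yeast with repair or checkpoint alterations, compound exposure, growth read relative to vehicle.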
# [15] = NCI Yeast Anticancer Drug Screen. Data for the mlh1 rad18 strain (AID 175); conditions: S. cerevisiae mlh1 rad18 strain growth inhibition, active compounds read high
# Outline: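 Vehicle-treated cultures served as the reference for growth inhibition in a yeast strain carrying DNA damage repair alterations exposed to each compound.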
# [16] = NCI Yeast Anticancer Drug Screen. Data for the rad18 strain (AID 177); conditions: S. cerevisiae rad18 mutant growth inhibition, active compounds read high
# Outline: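 Test articles were incubated with altered yeast defective in DNA damage repair. Results are given as inhibition of growth versus vehicle.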
# [17] = at 5.0 µM (retest, dose inferred, filed as 0.5)
# [18] = at 50.0 µM (retest, dose inferred, filed as 5.0)
smiles,measurement,setting,value
C/C(=N/NC(=S)N1CCCCCC1)c1cccc(/C(C)=N\NC(=S)N2CCCCCC2)n1,growth inhibition,[1]; at 1.2 µM,19%
same,growth inhibition,[1]; at 3.7 µM,25%
same,growth inhibition,[1]; at 11.0 µM,54%
same,growth inhibition,[1]; at 33.0 µM,73% (active)
same,growth inhibition,[1]; at 100.0 µM,71% (active)
same,growth inhibition,[2]; at 1.2 µM,17%
same,growth inhibition,[2]; at 3.7 µM,34%
same,growth inhibition,[2]; at 11.0 µM,60%
same,growth inhibition,[2]; at 33.0 µM,82% (active)
same,growth inhibition,[2]; at 100.0 µM,81% (active)
same,growth inhibition,[3]; at 1.2 µM,0%
same,growth inhibition,[3]; at 3.7 µM,-1%
same,growth inhibition,[3]; at 11.0 µM,-27%
same,growth inhibition,[3]; at 33.0 µM,-48%
same,growth inhibition,[3]; at 100.0 µM,-39%
same,growth inhibition,[4]; at 1.2 µM,23%
same,growth inhibition,[4]; at 3.7 µM,35%
same,growth inhibition,[4]; at 11.0 µM,52%
same,growth inhibition,[4]; at 33.0 µM,80% (active)
same,growth inhibition,[4]; at 100.0 µM,69%
same,growth inhibition,[5]; at 1.2 µM,38%
same,growth inhibition,[5]; at 3.7 µM,42%
same,growth inhibition,[5]; [17],42%
same,growth inhibition,[5]; at 11.0 µM,62%
same,growth inhibition,[5]; at 33.0 µM,79% (active)
same,growth inhibition,[5]; [18],93% (active)
same,growth inhibition,[5]; at 50.0 µM,90.8% (active)
same,growth inhibition,[5]; at 100.0 µM,73% (active)
same,growth inhibition,[6]; at 1.2 µM,22%
same,growth inhibition,[6]; at 3.7 µM,31%
same,growth inhibition,[6]; [17],31%
same,growth inhibition,[6]; at 11.0 µM,51%
same,growth inhibition,[6]; at 33.0 µM,81% (active)
same,growth inhibition,[6]; [18],92% (active)
same,growth inhibition,[6]; at 50.0 µM,91% (active)
same,growth inhibition,[6]; at 100.0 µM,83% (active)
same,growth inhibition,[7]; at 1.2 µM,6%
same,growth inhibition,[7]; at 3.7 µM,14%
same,growth inhibition,[7]; at 11.0 µM,40%
same,growth inhibition,[7]; at 33.0 µM,71% (active)
same,growth inhibition,[7]; at 100.0 µM,76% (active)
same,growth inhibition,[8]; [17],43%
same,growth inhibition,[8]; [18],93% (active)
same,growth inhibition,[8]; at 50.0 µM,92.8% (active)
same,growth inhibition,[9]; at 1.2 µM,-4%
same,growth inhibition,[9]; at 3.7 µM,-4%
same,growth inhibition,[9]; at 11.0 µM,-6%
same,growth inhibition,[9]; at 33.0 µM,-5%
same,growth inhibition,[9]; at 100.0 µM,23%
same,growth inhibition,[10]; [17],9%
same,growth inhibition,[10]; [18],91% (active)
same,growth inhibition,[10]; at 50.0 µM,93.2% (active)
same,growth inhibition,[11]; at 1.2 µM,-4%
same,growth inhibition,[11]; at 3.7 µM,-3%
same,growth inhibition,[11]; [17],58%
same,growth inhibition,[11]; at 11.0 µM,-4%
same,growth inhibition,[11]; at 33.0 µM,7%
same,growth inhibition,[11]; [18],92% (active)
same,growth inhibition,[11]; at 50.0 µM,92% (active)
same,growth inhibition,[11]; at 100.0 µM,15%
same,growth inhibition,[12]; at 1.2 µM,-1%
same,growth inhibition,[12]; at 3.7 µM,-6%
same,growth inhibition,[12]; at 11.0 µM,-1%
same,growth inhibition,[12]; at 33.0 µM,8%
same,growth inhibition,[12]; at 100.0 µM,32%
same,growth inhibition,[13]; at 1.2 µM,-2%
same,growth inhibition,[13]; at 3.7 µM,-9%
same,growth inhibition,[13]; at 11.0 µM,51%
same,growth inhibition,[13]; at 33.0 µM,76% (active)
same,growth inhibition,[13]; at 100.0 µM,71% (active)
same,growth inhibition,[14]; at 1.2 µM,21%
same,growth inhibition,[14]; at 3.7 µM,15%
same,growth inhibition,[14]; at 11.0 µM,41%
same,growth inhibition,[14]; at 33.0 µM,66%
same,growth inhibition,[14]; at 100.0 µM,73% (active)
same,growth inhibition,[15]; [17],59%
same,growth inhibition,[15]; [18],91% (active)
same,growth inhibition,[15]; at 50.0 µM,90.3% (active)
same,growth inhibition,[16]; at 1.2 µM,10%
same,growth inhibition,[16]; at 3.7 µM,26%
same,growth inhibition,[16]; at 11.0 µM,46%
same,growth inhibition,[16]; at 33.0 µM,67%
same,growth inhibition,[16]; at 100.0 µM,70% (active)
COC(=O)C1=C(C)NC(C)=C(C(=O)OCCCN2CCC(c3ccccc3)(c3ccccc3)CC2)C1c1cccc([N+](=O)[O-])c1 (stereo unspecified),growth inhibition,[1]; at 1.2 µM,-8%
same,growth inhibition,[1]; at 3.7 µM,2%
same,growth inhibition,[1]; at 11.0 µM,97% (active)
same,growth inhibition,[1]; at 33.0 µM,97% (active)
same,growth inhibition,[1]; at 100.0 µM,88% (active)
same,growth inhibition,[2]; at 1.2 µM,-3%
same,growth inhibition,[2]; at 3.7 µM,-5%
same,growth inhibition,[2]; at 11.0 µM,69%
same,growth inhibition,[2]; at 33.0 µM,98% (active)
same,growth inhibition,[2]; at 100.0 µM,94% (active)
same,growth inhibition,[3]; at 1.2 µM,66%
same,growth inhibition,[3]; at 3.7 µM,86% (active)
same,growth inhibition,[3]; at 11.0 µM,88% (active)
same,growth inhibition,[3]; at 33.0 µM,92% (active)
same,growth inhibition,[3]; at 100.0 µM,82% (active)
same,growth inhibition,[4]; at 1.2 µM,-5%
same,growth inhibition,[4]; at 3.7 µM,22%
same,growth inhibition,[4]; at 11.0 µM,98% (active)
same,growth inhibition,[4]; at 33.0 µM,98% (active)
same,growth inhibition,[4]; at 100.0 µM,93% (active)
same,growth inhibition,[5]; at 1.2 µM,1%
same,growth inhibition,[5]; at 3.7 µM,48%
same,growth inhibition,[5]; [17],37%
same,growth inhibition,[5]; at 11.0 µM,97% (active)
same,growth inhibition,[5]; at 33.0 µM,95% (active)
same,growth inhibition,[5]; [18],99% (active)
same,growth inhibition,[5]; at 50.0 µM,94.5% (active)
same,growth inhibition,[5]; at 100.0 µM,84% (active)
same,growth inhibition,[6]; at 1.2 µM,-1%
same,growth inhibition,[6]; at 3.7 µM,16%
same,growth inhibition,[6]; [17],9%
same,growth inhibition,[6]; at 11.0 µM,98% (active)
same,growth inhibition,[6]; at 33.0 µM,98% (active)
same,growth inhibition,[6]; [18],98% (active)
same,growth inhibition,[6]; at 50.0 µM,95.9% (active)
same,growth inhibition,[6]; at 100.0 µM,92% (active)
same,growth inhibition,[7]; at 1.2 µM,20%
same,growth inhibition,[7]; at 3.7 µM,76% (active)
same,growth inhibition,[7]; at 11.0 µM,99% (active)
same,growth inhibition,[7]; at 33.0 µM,98% (active)
same,growth inhibition,[7]; at 100.0 µM,89% (active)
same,growth inhibition,[8]; [17],50%
same,growth inhibition,[8]; [18],98% (active)
same,growth inhibition,[8]; at 50.0 µM,94% (active)
same,growth inhibition,[9]; at 1.2 µM,-3%
same,growth inhibition,[9]; at 3.7 µM,21%
same,growth inhibition,[9]; at 11.0 µM,96% (active)
same,growth inhibition,[9]; at 33.0 µM,98% (active)
same,growth inhibition,[9]; at 100.0 µM,84% (active)
same,growth inhibition,[10]; [17],14%
same,growth inhibition,[10]; [18],98% (active)
same,growth inhibition,[10]; at 50.0 µM,94.2% (active)
same,growth inhibition,[11]; at 1.2 µM,11%
same,growth inhibition,[11]; at 3.7 µM,16%
same,growth inhibition,[11]; [17],42%
same,growth inhibition,[11]; at 11.0 µM,83% (active)
same,growth inhibition,[11]; at 33.0 µM,98% (active)
same,growth inhibition,[11]; [18],97% (active)
same,growth inhibition,[11]; at 50.0 µM,97% (active)
same,growth inhibition,[11]; at 100.0 µM,90% (active)
same,growth inhibition,[12]; at 1.2 µM,-4%
same,growth inhibition,[12]; at 3.7 µM,25%
same,growth inhibition,[12]; at 11.0 µM,98% (active)
same,growth inhibition,[12]; at 33.0 µM,97% (active)
same,growth inhibition,[12]; at 100.0 µM,91% (active)
same,growth inhibition,[13]; at 1.2 µM,1%
same,growth inhibition,[13]; at 3.7 µM,51%
same,growth inhibition,[13]; at 11.0 µM,98% (active)
same,growth inhibition,[13]; at 33.0 µM,98% (active)
same,growth inhibition,[13]; at 100.0 µM,92% (active)
same,growth inhibition,[14]; at 1.2 µM,-3%
same,growth inhibition,[14]; at 3.7 µM,23%
same,growth inhibition,[14]; at 11.0 µM,97% (active)
same,growth inhibition,[14]; at 33.0 µM,98% (active)
same,growth inhibition,[14]; at 100.0 µM,91% (active)
same,growth inhibition,[15]; [17],74% (active)
same,growth inhibition,[15]; [18],98% (active)
same,growth inhibition,[15]; at 50.0 µM,92.7% (active)
same,growth inhibition,[16]; at 1.2 µM,-7%
same,growth inhibition,[16]; at 3.7 µM,9%
same,growth inhibition,[16]; at 11.0 µM,94% (active)
same,growth inhibition,[16]; at 33.0 µM,97% (active)
same,growth inhibition,[16]; at 100.0 µM,88% (active)
